Laboratory results from the supplement of paper PMC9694430.
Several values for one entry are separate records, joined by “and”; a condition that tells them apart may be missing. Identical values can stand only once.

How the values were obtained:
Experiment in all cases: thermal shift delta Tm vs DMSO control; higher = stronger stabilization (binding)
Conditions in all cases: 12.5 µM; protein concentration 2 µM
LOC_OS01G01410-cb001 = test system: LOC_OS01G01410-cb001
Method in brief: (§1)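 Rice kinase domain constructs were expressed in E. coli, purified, and tested by differential scanning fluorimetry with compound added in DMSO. Each well of a 96-well plate held 19.5 μl of 2 μM kinase in 100 mM potassium phosphate pH 7.5, 150 mM NaCl, 10% glycerol and 5 × SYPRO Orange, and fluorescence was read from 25°C to 95°C at 0.05°C/s. The melting temperature shift is the mean of triplicates, taken against protein with DMSO alone after Boltzmann fitting.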

LOC_OS01G02750-cb003 = test system: LOC_OS01G02750-cb003
Method in brief: as §1

LOC_OS01G10900-cb004 = test system: LOC_OS01G10900-cb004
Method in brief: as §1

LOC_OS01G13800-cb001 = test system: LOC_OS01G13800-cb001
Method in brief: as §1

LOC_OS01G14860-cb001 = test system: LOC_OS01G14860-cb001
Method in brief: as §1

LOC_OS01G21960-cb002 = test system: LOC_OS01G21960-cb002
Method in brief: as §1

LOC_OS01G39600-cb002 = test system: LOC_OS01G39600-cb002
Method in brief: as §1

LOC_OS01G48390-cb002 = test system: LOC_OS01G48390-cb002
Method in brief: as §1

LOC_OS01G51400-cb002 = test system: LOC_OS01G51400-cb002
Method in brief: as §1

LOC_OS01G52050-cb004 = test system: T1, LOC_OS01G52050-cb004
T1 sequence (whole entry): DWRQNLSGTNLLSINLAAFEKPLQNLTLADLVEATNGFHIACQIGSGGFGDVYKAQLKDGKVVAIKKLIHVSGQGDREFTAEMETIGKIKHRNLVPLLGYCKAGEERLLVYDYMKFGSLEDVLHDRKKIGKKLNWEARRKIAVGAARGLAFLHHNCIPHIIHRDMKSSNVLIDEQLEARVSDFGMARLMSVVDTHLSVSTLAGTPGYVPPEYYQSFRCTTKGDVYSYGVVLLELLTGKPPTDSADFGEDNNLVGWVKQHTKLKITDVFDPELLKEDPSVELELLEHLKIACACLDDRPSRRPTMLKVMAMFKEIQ
Method in brief: as §1

LOC_OS01G57100-cb003 = test system: LOC_OS01G57100-cb003
Method in brief: as §1

LOC_OS01G60330-cb001 = test system: LOC_OS01G60330-cb001
Method in brief: as §1

LOC_OS01G60700-cb002 = test system: LOC_OS01G60700-cb002
Method in brief: as §1

LOC_OS01G63280-cb003 = test system: LOC_OS01G63280-cb003
Method in brief: as §1

LOC_OS01G67340-cb003 = test system: LOC_OS01G67340-cb003
Method in brief: as §1

LOC_OS01G70970-cb002 = test system: LOC_OS01G70970-cb002
Method in brief: as §1

LOC_OS02G07810-cb001 = test system: LOC_OS02G07810-cb001
Method in brief: as §1

LOC_OS02G08530-cb003 = test system: LOC_OS02G08530-cb003
Method in brief: as §1

LOC_OS02G14120-cb001 = test system: LOC_OS02G14120-cb001
Method in brief: as §1

LOC_OS02G17970-cb001 = test system: LOC_OS02G17970-cb001
Method in brief: as §1

SMILES	thermal shift delta Tm (LOC_OS01G01410-cb001)	thermal shift delta Tm (LOC_OS01G02750-cb003)	thermal shift delta Tm (LOC_OS01G10900-cb004)	thermal shift delta Tm (LOC_OS01G13800-cb001)	thermal shift delta Tm (LOC_OS01G14860-cb001)	thermal shift delta Tm (LOC_OS01G21960-cb002)	thermal shift delta Tm (LOC_OS01G39600-cb002)	thermal shift delta Tm (LOC_OS01G48390-cb002)	thermal shift delta Tm (LOC_OS01G51400-cb002)	thermal shift delta Tm (LOC_OS01G52050-cb004)	thermal shift delta Tm (LOC_OS01G57100-cb003)	thermal shift delta Tm (LOC_OS01G60330-cb001)	thermal shift delta Tm (LOC_OS01G60700-cb002)	thermal shift delta Tm (LOC_OS01G63280-cb003)	thermal shift delta Tm (LOC_OS01G67340-cb003)	thermal shift delta Tm (LOC_OS01G70970-cb002)	thermal shift delta Tm (LOC_OS02G07810-cb001)	thermal shift delta Tm (LOC_OS02G08530-cb003)	thermal shift delta Tm (LOC_OS02G14120-cb001)	thermal shift delta Tm (LOC_OS02G17970-cb001)
N#CCNC(=O)c1ccc(-c2ccnc(Nc3ccc(N4CCOCC4)cc3)n2)cc1 [Momelotinib (CYT387)]	2.55 °C	0.08 °C	1.02 °C	0.1 °C	5.59 °C	2.72 °C	2.38 °C	0.91 °C	0.13 °C	3.27 °C	1.85 °C	6.73 °C	1.01 °C	0.32 °C	1.56 °C	0.41 °C	0.78 °C	1.72 °C	9.13 °C	0.53 °C
C[C@@H]1CCN(C(=O)CC#N)C[C@@H]1N(C)c1ncnc2[nH]ccc12	0.9 °C and -0.07 °C	0.59 °C and 1.29 °C	1.82 °C and 1.15 °C	-0.91 °C and -0.21 °C	0.33 °C and 0.19 °C	0.43 °C and 0.81 °C	1.17 °C and 1.71 °C	1.08 °C and 0.82 °C	0.59 °C and 0.38 °C	0.05 °C and 0.04 °C	1.55 °C and 1.07 °C	0.87 °C and 1.25 °C	0.98 °C and 1.64 °C	0.28 °C and 0.78 °C	0.15 °C and 0.3 °C	0.37 °C and 0.59 °C	0.22 °C and 0.98 °C	0.94 °C and 0.96 °C	0.97 °C and 0.47 °C	0 °C and 1.09 °C
CCN1CCN(Cc2ccc(-c3cc4c(N[C@H](C)c5ccccc5)ncnc4[nH]3)cc2)CC1	3.01 °C	0.66 °C	3.11 °C	0.28 °C	0.24 °C	0.28 °C	2.27 °C	0.54 °C	0.24 °C	0.44 °C	0.7 °C	1.5 °C	0.28 °C	0.52 °C	-0.08 °C	0.5 °C	1.12 °C	0.67 °C	3.81 °C	0.8 °C
CO[C@H]1C[C@@H]2CC[C@@H](C)[C@@](O)(O2)C(=O)C(=O)N2CCCC[C@H]2C(=O)O[C@H]([C@H](C)C[C@@H]2CC[C@@H](O)[C@H](OC)C2)CC(=O)[C@H](C)/C=C(\C)[C@@H](O)[C@@H](OC)C(=O)[C@H](C)C[C@H](C)/C=C/C=C/C=C/1C [Rapamycin (Sirolimus)]	0.87 °C	0.22 °C	-0.07 °C	-0.01 °C	0.33 °C	0.21 °C	0.05 °C	0.16 °C	0.12 °C	-0.13 °C	1.56 °C	1.82 °C	1.04 °C	0.14 °C	-0.59 °C	0.17 °C	0.45 °C	0.43 °C	1 °C	0.46 °C
